# Assay results as given in ChEMBL document CHEMBL1961873, “Compounds: GSK PKIS; Assays: Nanosyn kinase panel” (2012).
# Assays:
# [1] = target: Sphingosine kinase 1 (Homo sapiens) (UniProt Q9NYA1); details: at 1 µM;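 note: mean SPHK1 inhibition value reported from the GSK PKIS kinase panel screen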
# [2] = target: T1, Sphingosine kinase 2 (Homo sapiens) (UniProt Q9NRA0); details: at 0.1 µM
# T1 sequence (whole entry): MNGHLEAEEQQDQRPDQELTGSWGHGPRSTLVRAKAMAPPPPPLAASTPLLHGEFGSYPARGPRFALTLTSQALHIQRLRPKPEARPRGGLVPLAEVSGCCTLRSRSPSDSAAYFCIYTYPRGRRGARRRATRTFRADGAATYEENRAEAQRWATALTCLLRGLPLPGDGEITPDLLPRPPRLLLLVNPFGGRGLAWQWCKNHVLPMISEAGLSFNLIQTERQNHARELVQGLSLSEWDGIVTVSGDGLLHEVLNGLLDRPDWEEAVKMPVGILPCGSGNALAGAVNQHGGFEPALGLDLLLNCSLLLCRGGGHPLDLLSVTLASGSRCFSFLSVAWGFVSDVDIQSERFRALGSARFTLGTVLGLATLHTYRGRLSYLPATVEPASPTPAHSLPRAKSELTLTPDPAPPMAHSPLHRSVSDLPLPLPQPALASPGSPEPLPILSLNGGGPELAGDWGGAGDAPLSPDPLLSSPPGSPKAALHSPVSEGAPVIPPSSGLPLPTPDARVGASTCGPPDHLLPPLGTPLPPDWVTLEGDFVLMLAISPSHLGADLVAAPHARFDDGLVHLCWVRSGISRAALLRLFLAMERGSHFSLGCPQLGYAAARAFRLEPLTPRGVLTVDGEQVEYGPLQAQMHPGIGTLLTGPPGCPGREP
# [3] = target: T1, Sphingosine kinase 2 (Homo sapiens); details: at 1 µM
# [4] = target: Casein kinase II subunit alpha (Homo sapiens) (UniProt P68400); details: at 0.1 µM
# Casein kinase II subunit alpha (Homo sapiens), sequence (P68400 whole entry, looked up): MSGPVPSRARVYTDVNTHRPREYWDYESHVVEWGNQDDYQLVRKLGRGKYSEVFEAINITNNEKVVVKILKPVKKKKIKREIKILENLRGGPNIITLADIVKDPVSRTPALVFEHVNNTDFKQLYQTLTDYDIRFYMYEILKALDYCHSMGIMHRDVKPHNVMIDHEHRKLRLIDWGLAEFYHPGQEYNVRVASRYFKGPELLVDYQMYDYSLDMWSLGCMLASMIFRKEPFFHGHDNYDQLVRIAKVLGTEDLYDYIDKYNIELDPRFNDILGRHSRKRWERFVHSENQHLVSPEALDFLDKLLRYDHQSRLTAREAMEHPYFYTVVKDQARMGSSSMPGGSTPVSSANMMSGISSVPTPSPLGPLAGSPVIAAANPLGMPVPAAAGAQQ
# [5] = target: Casein kinase II subunit alpha (Homo sapiens) (UniProt P68400); details: at 1 µM
# [6] = target: T2, Inhibitor of nuclear factor kappa-B kinase subunit alpha (Homo sapiens) (UniProt O15111); details: at 0.1 µM
# T2 sequence (whole entry): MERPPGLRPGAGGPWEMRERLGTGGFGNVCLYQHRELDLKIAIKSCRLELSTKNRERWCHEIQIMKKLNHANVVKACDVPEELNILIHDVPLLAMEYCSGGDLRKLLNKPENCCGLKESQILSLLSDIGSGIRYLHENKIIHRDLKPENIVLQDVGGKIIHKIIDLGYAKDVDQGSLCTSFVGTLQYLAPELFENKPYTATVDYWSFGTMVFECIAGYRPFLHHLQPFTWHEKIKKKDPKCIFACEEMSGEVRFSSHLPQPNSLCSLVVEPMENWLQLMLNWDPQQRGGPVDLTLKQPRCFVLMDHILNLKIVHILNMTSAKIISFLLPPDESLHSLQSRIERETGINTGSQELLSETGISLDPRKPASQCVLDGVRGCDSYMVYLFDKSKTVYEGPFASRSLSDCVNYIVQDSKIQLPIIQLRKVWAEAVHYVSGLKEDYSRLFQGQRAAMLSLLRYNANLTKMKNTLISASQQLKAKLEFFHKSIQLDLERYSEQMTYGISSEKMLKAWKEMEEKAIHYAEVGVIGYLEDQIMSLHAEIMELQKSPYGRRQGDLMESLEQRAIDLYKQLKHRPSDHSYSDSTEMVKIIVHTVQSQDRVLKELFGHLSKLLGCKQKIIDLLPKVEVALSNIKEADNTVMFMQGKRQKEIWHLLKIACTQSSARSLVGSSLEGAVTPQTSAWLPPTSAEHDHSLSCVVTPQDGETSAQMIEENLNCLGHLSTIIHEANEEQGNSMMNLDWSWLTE
# [7] = target: T2, Inhibitor of nuclear factor kappa-B kinase subunit alpha (Homo sapiens); details: at 1 µM
# [8] = target: T3, Inhibitor of nuclear factor kappa-B kinase subunit beta (Homo sapiens) (UniProt O14920); details: at 0.1 µM
# T3 sequence (whole entry): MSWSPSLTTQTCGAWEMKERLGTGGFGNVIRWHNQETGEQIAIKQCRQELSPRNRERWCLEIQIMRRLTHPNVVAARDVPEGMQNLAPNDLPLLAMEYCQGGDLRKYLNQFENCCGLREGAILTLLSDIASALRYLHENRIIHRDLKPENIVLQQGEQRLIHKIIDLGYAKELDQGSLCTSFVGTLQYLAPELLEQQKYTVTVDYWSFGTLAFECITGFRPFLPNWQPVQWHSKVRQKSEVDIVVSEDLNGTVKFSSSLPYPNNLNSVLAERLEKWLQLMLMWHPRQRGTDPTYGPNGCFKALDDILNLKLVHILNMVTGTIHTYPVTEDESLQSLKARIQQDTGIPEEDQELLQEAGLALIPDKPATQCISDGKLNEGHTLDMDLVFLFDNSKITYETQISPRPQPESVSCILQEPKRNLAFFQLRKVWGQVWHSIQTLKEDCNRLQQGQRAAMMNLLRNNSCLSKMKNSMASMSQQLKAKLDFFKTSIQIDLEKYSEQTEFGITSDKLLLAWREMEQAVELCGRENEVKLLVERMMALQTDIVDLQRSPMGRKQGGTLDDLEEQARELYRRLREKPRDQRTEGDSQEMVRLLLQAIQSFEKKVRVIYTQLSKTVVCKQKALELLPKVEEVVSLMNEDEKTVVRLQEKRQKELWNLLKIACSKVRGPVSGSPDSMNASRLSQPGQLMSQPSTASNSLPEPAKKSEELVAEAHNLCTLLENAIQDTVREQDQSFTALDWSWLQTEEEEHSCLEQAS
# [9] = target: T3, Inhibitor of nuclear factor kappa-B kinase subunit beta (Homo sapiens); details: at 1 µM
# [10] = target: T4, Inhibitor of nuclear factor kappa-B kinase subunit epsilon (Homo sapiens) (UniProt Q14164); details: at 0.1 µM
# T4 sequence (whole entry): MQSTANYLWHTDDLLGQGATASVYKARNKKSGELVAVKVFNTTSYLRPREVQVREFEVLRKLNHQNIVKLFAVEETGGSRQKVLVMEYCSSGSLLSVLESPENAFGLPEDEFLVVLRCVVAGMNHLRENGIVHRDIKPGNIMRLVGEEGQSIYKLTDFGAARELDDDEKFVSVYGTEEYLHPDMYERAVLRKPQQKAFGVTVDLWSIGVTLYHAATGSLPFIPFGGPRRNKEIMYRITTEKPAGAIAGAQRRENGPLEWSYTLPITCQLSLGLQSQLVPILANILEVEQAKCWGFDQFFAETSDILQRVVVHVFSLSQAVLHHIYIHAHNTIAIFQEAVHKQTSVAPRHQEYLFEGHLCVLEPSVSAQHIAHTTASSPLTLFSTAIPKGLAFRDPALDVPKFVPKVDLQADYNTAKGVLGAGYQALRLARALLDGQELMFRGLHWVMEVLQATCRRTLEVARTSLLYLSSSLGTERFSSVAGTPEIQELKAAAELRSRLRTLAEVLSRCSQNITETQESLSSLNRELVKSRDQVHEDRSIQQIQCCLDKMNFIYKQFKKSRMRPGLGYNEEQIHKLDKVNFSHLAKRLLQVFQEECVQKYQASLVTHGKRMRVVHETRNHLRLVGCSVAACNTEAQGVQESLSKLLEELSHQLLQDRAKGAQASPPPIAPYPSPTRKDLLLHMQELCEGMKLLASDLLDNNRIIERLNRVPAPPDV
# [11] = target: T4, Inhibitor of nuclear factor kappa-B kinase subunit epsilon (Homo sapiens); details: at 1 µM
# [12] = target: T5, Serine/threonine-protein kinase Nek1 (Homo sapiens) (UniProt Q96PY6); details: at 0.1 µM
# T5 sequence (whole entry): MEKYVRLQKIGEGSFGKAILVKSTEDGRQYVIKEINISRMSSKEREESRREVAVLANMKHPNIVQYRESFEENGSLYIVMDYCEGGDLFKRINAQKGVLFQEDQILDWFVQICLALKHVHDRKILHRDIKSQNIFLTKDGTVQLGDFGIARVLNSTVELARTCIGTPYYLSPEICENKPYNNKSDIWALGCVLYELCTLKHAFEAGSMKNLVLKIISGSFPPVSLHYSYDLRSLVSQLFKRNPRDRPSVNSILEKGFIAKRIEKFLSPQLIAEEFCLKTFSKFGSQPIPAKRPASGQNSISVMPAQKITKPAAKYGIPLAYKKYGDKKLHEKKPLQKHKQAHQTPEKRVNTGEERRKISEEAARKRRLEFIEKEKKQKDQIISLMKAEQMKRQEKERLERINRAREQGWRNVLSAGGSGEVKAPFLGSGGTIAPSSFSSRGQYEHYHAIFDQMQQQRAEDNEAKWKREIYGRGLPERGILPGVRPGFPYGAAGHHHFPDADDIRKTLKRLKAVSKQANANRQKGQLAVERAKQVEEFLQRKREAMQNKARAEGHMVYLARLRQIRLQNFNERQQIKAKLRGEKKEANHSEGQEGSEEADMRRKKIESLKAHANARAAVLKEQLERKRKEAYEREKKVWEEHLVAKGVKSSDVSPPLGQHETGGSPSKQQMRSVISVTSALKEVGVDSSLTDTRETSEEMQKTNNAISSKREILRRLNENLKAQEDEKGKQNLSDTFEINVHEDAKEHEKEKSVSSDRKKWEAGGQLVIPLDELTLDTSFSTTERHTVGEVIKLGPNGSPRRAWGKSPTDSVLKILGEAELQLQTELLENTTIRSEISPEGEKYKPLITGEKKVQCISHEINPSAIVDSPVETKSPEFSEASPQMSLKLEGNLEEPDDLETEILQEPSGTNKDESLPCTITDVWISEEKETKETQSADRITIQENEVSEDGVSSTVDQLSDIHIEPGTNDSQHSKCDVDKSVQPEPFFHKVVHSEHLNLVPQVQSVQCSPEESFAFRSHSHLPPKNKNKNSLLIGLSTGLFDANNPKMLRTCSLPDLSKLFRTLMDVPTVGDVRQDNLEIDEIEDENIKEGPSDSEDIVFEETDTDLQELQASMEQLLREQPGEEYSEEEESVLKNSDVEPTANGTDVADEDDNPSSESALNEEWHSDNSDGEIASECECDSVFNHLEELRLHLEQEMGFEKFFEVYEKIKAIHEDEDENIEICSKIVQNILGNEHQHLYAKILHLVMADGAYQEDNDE
# [13] = target: T5, Serine/threonine-protein kinase Nek1 (Homo sapiens); details: at 1 µM
# [14] = target: T6, Serine/threonine-protein kinase Nek2 (Homo sapiens) (UniProt P51955); details: at 0.1 µM
# T6 sequence (whole entry): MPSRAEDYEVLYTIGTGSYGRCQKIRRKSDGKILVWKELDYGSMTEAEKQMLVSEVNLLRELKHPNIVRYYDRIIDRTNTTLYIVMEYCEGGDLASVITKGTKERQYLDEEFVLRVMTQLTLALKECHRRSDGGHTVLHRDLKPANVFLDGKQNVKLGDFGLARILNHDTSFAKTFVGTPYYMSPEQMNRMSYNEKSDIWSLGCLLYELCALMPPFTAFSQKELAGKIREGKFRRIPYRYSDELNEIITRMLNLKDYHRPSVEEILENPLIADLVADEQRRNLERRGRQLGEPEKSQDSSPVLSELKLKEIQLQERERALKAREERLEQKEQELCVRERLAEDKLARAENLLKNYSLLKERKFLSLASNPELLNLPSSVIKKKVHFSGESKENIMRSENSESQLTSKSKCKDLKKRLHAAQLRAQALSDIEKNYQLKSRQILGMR
# [15] = target: T6, Serine/threonine-protein kinase Nek2 (Homo sapiens); details: at 1 µM
# [16] = target: Serine/threonine-protein kinase Nek6 (Homo sapiens) (UniProt Q9HC98); details: at 0.1 µM
# Serine/threonine-protein kinase Nek6 (Homo sapiens), sequence (Q9HC98 whole entry): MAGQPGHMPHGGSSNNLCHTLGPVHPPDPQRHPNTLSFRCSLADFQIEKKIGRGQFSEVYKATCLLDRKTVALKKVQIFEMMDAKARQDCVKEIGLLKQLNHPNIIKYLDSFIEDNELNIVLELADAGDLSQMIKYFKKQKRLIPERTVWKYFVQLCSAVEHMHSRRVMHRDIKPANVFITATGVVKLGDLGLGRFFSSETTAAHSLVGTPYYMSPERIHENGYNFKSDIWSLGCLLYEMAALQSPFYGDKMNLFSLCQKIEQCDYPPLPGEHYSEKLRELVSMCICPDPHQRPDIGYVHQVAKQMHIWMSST
# [17] = target: Serine/threonine-protein kinase Nek6 (Homo sapiens) (UniProt Q9HC98); details: at 1 µM
# [18] = target: Serine/threonine-protein kinase Nek7 (Homo sapiens) (UniProt Q8TDX7); details: at 0.1 µM
# Serine/threonine-protein kinase Nek7 (Homo sapiens), sequence (Q8TDX7 whole entry, looked up): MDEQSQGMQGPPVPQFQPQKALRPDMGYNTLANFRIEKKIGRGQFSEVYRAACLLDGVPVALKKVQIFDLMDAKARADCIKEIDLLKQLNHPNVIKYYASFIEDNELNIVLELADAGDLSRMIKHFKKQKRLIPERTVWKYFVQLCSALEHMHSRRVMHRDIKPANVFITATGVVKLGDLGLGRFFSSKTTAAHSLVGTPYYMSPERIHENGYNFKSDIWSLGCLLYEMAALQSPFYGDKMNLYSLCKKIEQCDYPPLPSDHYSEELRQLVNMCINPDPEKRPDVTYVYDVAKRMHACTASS
# [19] = target: Serine/threonine-protein kinase Nek7 (Homo sapiens) (UniProt Q8TDX7); details: at 1 µM
# [20] = target: T7, Serine/threonine-protein kinase Nek9 (Homo sapiens) (UniProt Q8TD19); details: at 0.1 µM;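 note: reported value is the mean percent inhibition of NEK9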
# T7 sequence (whole entry): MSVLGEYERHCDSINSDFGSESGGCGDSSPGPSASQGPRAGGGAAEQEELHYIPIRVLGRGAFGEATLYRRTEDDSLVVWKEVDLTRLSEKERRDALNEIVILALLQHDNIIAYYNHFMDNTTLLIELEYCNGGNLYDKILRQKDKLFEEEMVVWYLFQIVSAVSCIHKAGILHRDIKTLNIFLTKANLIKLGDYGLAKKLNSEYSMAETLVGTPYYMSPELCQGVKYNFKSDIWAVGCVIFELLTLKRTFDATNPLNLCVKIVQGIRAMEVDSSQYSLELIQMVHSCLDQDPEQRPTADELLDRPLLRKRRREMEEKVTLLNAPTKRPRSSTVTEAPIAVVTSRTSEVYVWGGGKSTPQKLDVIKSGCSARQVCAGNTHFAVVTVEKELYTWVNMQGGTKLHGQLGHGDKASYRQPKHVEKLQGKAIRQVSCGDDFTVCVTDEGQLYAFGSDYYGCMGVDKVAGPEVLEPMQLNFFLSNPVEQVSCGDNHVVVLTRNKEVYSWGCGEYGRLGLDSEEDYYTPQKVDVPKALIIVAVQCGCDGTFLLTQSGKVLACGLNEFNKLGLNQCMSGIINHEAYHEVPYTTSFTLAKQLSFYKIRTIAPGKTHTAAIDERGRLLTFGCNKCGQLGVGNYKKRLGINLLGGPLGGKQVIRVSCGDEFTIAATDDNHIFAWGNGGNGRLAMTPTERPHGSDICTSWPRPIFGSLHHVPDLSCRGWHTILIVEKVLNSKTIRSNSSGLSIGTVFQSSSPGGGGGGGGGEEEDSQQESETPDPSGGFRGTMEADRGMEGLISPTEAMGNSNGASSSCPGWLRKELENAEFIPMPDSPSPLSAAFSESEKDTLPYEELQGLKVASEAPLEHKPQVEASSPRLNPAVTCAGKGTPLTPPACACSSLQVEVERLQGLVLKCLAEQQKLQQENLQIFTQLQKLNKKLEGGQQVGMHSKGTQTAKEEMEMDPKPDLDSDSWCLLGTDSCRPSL
# Sphingosine kinase 1 (Homo sapiens), sequence (Q9NYA1 whole entry): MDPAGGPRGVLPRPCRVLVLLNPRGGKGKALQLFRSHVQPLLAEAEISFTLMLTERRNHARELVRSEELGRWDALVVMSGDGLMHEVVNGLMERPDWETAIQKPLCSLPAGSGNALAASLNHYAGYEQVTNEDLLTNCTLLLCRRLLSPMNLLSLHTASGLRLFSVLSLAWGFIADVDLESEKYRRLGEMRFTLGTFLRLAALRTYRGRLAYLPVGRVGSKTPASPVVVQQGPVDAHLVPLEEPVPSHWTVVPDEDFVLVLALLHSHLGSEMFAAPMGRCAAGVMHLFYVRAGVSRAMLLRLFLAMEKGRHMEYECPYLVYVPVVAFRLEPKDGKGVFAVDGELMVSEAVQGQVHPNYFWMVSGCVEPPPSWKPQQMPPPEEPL
compound,measurement,setting,value
NS(=O)(=O)c1cccc(-c2ccc3c(NC(=O)C4CC4)n[nH]c3c2)c1,inhibition,[1],2.86%
same,inhibition,[2],0.74%
same,inhibition,[3],-0.18%
same,inhibition,[4],0.11%
same,inhibition,[5],-0.44%
same,inhibition,[6],11.4%
same,inhibition,[7],5.2%
same,inhibition,[8],-0.49%
same,inhibition,[9],-1.55%
same,inhibition,[10],-4.07%
same,inhibition,[11],-3.2%
same,inhibition,[12],-0.9%
same,inhibition,[13],-0.76%
same,inhibition,[14],-1.41%
same,inhibition,[15],-0.18%
same,inhibition,[16],-1.88%
same,inhibition,[17],-0.37%
same,inhibition,[18],1.22%
same,inhibition,[19],-2.64%
same,inhibition,[20],4.44%
